This is part of a sample that, as a whole, favours compounds with a hit. Of some 79,000 tested, about 15% had one in any assay. Calls of active or inactive are those of the source. Cut-off read from the data, not from the text of the source: active = growth inhibition above about 70%; inactive = the rest.

One experiment can be described thus: NCI Yeast Anticancer Drug Screen. Data for the bub3 strain (AID 167). Particulars: S. cerevisiae bub3 mutant strain, hits give high values; at 50.0 µM unless noted. The method in brief:
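Screening used yeast with an engineered genetic alteration affecting cell cycle control. Compound-exposed cultures were compared with vehicle cultures, and reduced growth was taken as inhibition.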
Regarding `CNCCc1cn(C2OC(CO)C(O)C(O)C2O)cn1` (configuration not stated), the growth inhibition was -28.4% (inactive).

For `COc1ccc2c(c1)[n+](=O)c(C(=O)C/C(=N/NC(=O)c1ccccc1O)C(=O)Nc1ccc(Cl)c(C(F)(F)F)c1)c(C)n2[O-]`, the growth inhibition is 34.2% (inactive).

On to `Cc1ccc(N2CCC(O)C2)cc1` (configuration not stated), for which the growth inhibition was -8.4% (inactive).

In the case of `CCC(=O)OC(CCC1CCCO1)CCC1CCCO1` (configuration not stated), the growth inhibition was 22.9% (inactive).

Take `Cc1[nH]c(=O)cc2c1[nH]c1ccccc12`: the growth inhibition was 1.3% (inactive).

For `CCCOC(CCC(=O)NC(C)(C)C)CC(=O)NC(C)(C)C` (configuration not stated), the growth inhibition was 0.55% (inactive).

In the case of `O=C(COCC(=O)N/N=C/C=C/c1ccccc1)N/N=C/C=C/c1ccccc1`, the growth inhibition is -2.95% (inactive).

Take `CC1CCCCN1Cc1ccccc1COC(=O)c1ccc([N+](=O)[O-])cc1Cl` (configuration not stated): the growth inhibition was 21.4% (inactive).

With `COC1C(OC(=O)c2ccc(C)[nH]2)C(O)C(Oc2ccc3c(O)c(NC(=O)c4c[nH]c(C(=O)Nc5c(O)c6ccc(OC7OC(C)(C)C(OC)C(OC(=O)c8ccc(C)[nH]8)C7O)c(C)c6oc5=O)c4C)c(=O)oc3c2C)OC1(C)C` (configuration not stated), the growth inhibition was 11.4% (inactive).

For `CCOCc1cccc2ccccc12`, the growth inhibition is -6.55% (inactive).

As for `CCOC(=O)C1=CC(C(=O)OCC)=C2C=CC=C3C=CC=C1N32`, the growth inhibition was -18% (inactive).

As to `O=C(c1cccs1)N(C(=S)N1CCN(c2ccccc2)CC1)C1CCCCC1`, the growth inhibition is -26.8% (inactive).

Turning to `CC1CC(C)(O)C2C3(C)CCCC2(COC3=O)C12CCC1(CCOC1=O)O2` (configuration not stated), the growth inhibition was -0.6% (inactive).

For the compound `OCCCCC(O)CO` (configuration not stated), the growth inhibition was -18.6% (inactive).

Take `Cc1cc[nH]c(=O)c1[N+](=O)[O-]`: the growth inhibition was -9.65% (inactive).

In the case of `CC(C#N)C(=O)O` (configuration not stated), the growth inhibition was -8.15% (inactive).

Consider `CCc1ccc2c(-c3ccccc3)c3c(-c4ccccc4)c4ccccc4c(-c4ccccc4)c3c(-c3ccccc3)c2c1`, for which the growth inhibition is -8.15% (inactive).

In the case of `O=C(O)c1cccc2c(=O)c3ccccc3oc12`, the growth inhibition was -32.4% (inactive).

Turning to `Cc1cccc(C)c1NC(=O)Nc1ccccc1C(N)=O`, the growth inhibition was 17.1% (inactive).

Consider `COc1ccc(C(=O)/C=C/N)c(OC)c1`, for which the growth inhibition was 9.35% (inactive).

For the compound `O=C(O)C(F)(F)C(F)(F)C(F)(F)F`, the growth inhibition was 1.15% (inactive).

Consider `O=C(O)NC(=O)c1cc([N+](=O)[O-])ccc1COC1CCCCO1` (configuration not stated), for which the growth inhibition was 14.9% (inactive).

As for `O=C1CN(c2cccc(C(F)(F)F)c2)C(=O)CN1/N=C/c1ccc[nH]1`, the growth inhibition is -7.1% (inactive).

With `Brc1cc(Br)cc(CN2CCOCC2)c1`, the growth inhibition was 56.8% (inactive).

On to `Nn1c(NNC(=O)C(=O)Nc2cc(Cl)c(Cl)cc2Cl)n[nH]c1=S`, for which the growth inhibition is 19.2% (inactive).

Take `COC(=O)C(Cc1ccc(N(C)C)cc1)(NC(=O)c1ccccc1)P(=O)(OC)OC` (configuration not stated): the growth inhibition is 4.4% (inactive).

For `N#CSC(C(=O)c1ccccc1)c1ccccc1` (configuration not stated), the growth inhibition is 95.2% (active).

A further experiment can be described thus: NCI Yeast Anticancer Drug Screen. Data for the mlh1 rad18 strain (AID 175). The note with it: S. cerevisiae mlh1 rad18 strain growth inhibition, hits give high values; at 50.0 µM unless noted. The method in brief: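 Genetically defined yeast (DNA repair-deficient) exposed to compounds; growth inhibition determined relative to vehicle.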
For the compound `N#C/C(=C/c1ccccc1)c1ccccc1`, the growth inhibition was 24.1% (inactive).

With `COc1ccc(/C(=N\NC(=S)NN)C(c2ccc(OC)cc2)C2C(=O)Oc3ccccc32)cc1` (configuration not stated), the growth inhibition was 2.85% (inactive).

On to `O=C1CCCc2[nH]ccc21`, for which the growth inhibition was -4.55% (inactive).

For `C=C1CC2CC[C@@]34C[C@@H]5O[C@@H]6C(O[C@H]7CC[C@H](CC(=O)OC8[C@@H](C)C9OC%10C[C@]%11(C[C@@H]%12O[C@@]%13(C[C@@H](C)[C@@H]%12O%11)C[C@H](C)[C@@H]%11OC%12CC(C(O)CO)OC%12C[C@@H]%11O%13)OC%10CC9O[C@H]8C[C@H]8O[C@@H](CC[C@@H]1O2)C[C@@H](C)C8=C)O[C@@H]7[C@@H]6O3)C5O4` (some centres not stated), the growth inhibition is 78.5% (active).

`O=C(OC1C2C=COC(OC3OC(CO)C(O)C(O)C3O)C2C2(CO)OC12)c1ccc(O)cc1` (configuration not stated): the growth inhibition is -11.6% (inactive).

In the case of `CC1(C)N=C(N)N=C(N)N1c1ccc(N)cc1`, the growth inhibition was 7.8% (inactive).

For `CC1(C)OCC2OC3(c4nc(C#N)c(N)o4)OC(C)(C)OC3C2O1` (configuration not stated), the growth inhibition is -75% (inactive).

As for `O=C(c1ccccc1)C(F)S(=O)(=O)O` (configuration not stated), the growth inhibition was 16.9% (inactive).

With `O=C1OC(=O)C2C(Cl)C(Cl)C12` (configuration not stated), the growth inhibition is 3.4% (inactive).

For the compound `CC(=O)[C@@]1(O)CC[C@H]2[C@@H]3CC[C@@H]4C[C@H](O)CC[C@]4(C)[C@H]3[C@H](O)C[C@@]21C`, the growth inhibition is -7.85% (inactive).

On to `N#CSc1ccc(NN)cc1`, for which the growth inhibition was 1.55% (inactive).

As to `O=S(=O)(Cc1nc2ccccc2[nH]1)Cc1nc2ccccc2[nH]1`, the growth inhibition was 9.3% (inactive).

As to `COc1ccc(NS(=O)(=O)c2ccc(NC(CNC(C)S(=O)(=O)O)S(=O)(=O)O)cc2)cc1` (configuration not stated), the growth inhibition was 36.5% (inactive).

`CNCCc1cn(C2OC(CO)C(O)C(O)C2O)cn1` (configuration not stated): the growth inhibition was -13.3% (inactive).

Consider `COc1ccc2c(c1)[n+](=O)c(C(=O)C/C(=N/NC(=O)c1ccccc1O)C(=O)Nc1ccc(Cl)c(C(F)(F)F)c1)c(C)n2[O-]`, for which the growth inhibition is 1.35% (inactive).

As for `Cc1ccc(N2CCC(O)C2)cc1` (configuration not stated), the growth inhibition is -25.9% (inactive).

With `CCC(=O)OC(CCC1CCCO1)CCC1CCCO1` (configuration not stated), the growth inhibition is -3.55% (inactive).

Turning to `Cc1[nH]c(=O)cc2c1[nH]c1ccccc12`, the growth inhibition is -1.05% (inactive).

On to `CCCOC(CCC(=O)NC(C)(C)C)CC(=O)NC(C)(C)C` (configuration not stated), for which the growth inhibition is -9.9% (inactive).

For `O=C(COCC(=O)N/N=C/C=C/c1ccccc1)N/N=C/C=C/c1ccccc1`, the growth inhibition was 19.2% (inactive).

For the compound `CC1CCCCN1Cc1ccccc1COC(=O)c1ccc([N+](=O)[O-])cc1Cl` (configuration not stated), the growth inhibition is -3.6% (inactive).

With `COC1C(OC(=O)c2ccc(C)[nH]2)C(O)C(Oc2ccc3c(O)c(NC(=O)c4c[nH]c(C(=O)Nc5c(O)c6ccc(OC7OC(C)(C)C(OC)C(OC(=O)c8ccc(C)[nH]8)C7O)c(C)c6oc5=O)c4C)c(=O)oc3c2C)OC1(C)C` (configuration not stated), the growth inhibition was 26.6% (inactive).

For the compound `CCOCc1cccc2ccccc12`, the growth inhibition is -23.9% (inactive).

On to `CCOC(=O)C1=CC(C(=O)OCC)=C2C=CC=C3C=CC=C1N32`, for which the growth inhibition was -2.95% (inactive).

Turning to `O=C(c1cccs1)N(C(=S)N1CCN(c2ccccc2)CC1)C1CCCCC1`, the growth inhibition is -10.4% (inactive).

Turning to `CC1CC(C)(O)C2C3(C)CCCC2(COC3=O)C12CCC1(CCOC1=O)O2` (configuration not stated), the growth inhibition is 2.9% (inactive).

For the compound `OCCCCC(O)CO` (configuration not stated), the growth inhibition is -7.3% (inactive).

For the compound `Cc1cc[nH]c(=O)c1[N+](=O)[O-]`, the growth inhibition is 2.65% (inactive).

Turning to `CC(C#N)C(=O)O` (configuration not stated), the growth inhibition is -18.5% (inactive).

`CCc1ccc2c(-c3ccccc3)c3c(-c4ccccc4)c4ccccc4c(-c4ccccc4)c3c(-c3ccccc3)c2c1`: the growth inhibition was 23.4% (inactive).

On to `O=C(O)c1cccc2c(=O)c3ccccc3oc12`, for which the growth inhibition is 0.85% (inactive).

With `Cc1cccc(C)c1NC(=O)Nc1ccccc1C(N)=O`, the growth inhibition is -17.4% (inactive).

Consider `COc1ccc(C(=O)/C=C/N)c(OC)c1`, for which the growth inhibition was 10.9% (inactive).

Take `O=C(O)C(F)(F)C(F)(F)C(F)(F)F`: the growth inhibition was 3.25% (inactive).

As to `O=C(O)NC(=O)c1cc([N+](=O)[O-])ccc1COC1CCCCO1` (configuration not stated), the growth inhibition was 0.75% (inactive).

With `O=C1CN(c2cccc(C(F)(F)F)c2)C(=O)CN1/N=C/c1ccc[nH]1`, the growth inhibition was -5.4% (inactive).

In the case of `Brc1cc(Br)cc(CN2CCOCC2)c1`, the growth inhibition was 46.2% (inactive).

As for `Nn1c(NNC(=O)C(=O)Nc2cc(Cl)c(Cl)cc2Cl)n[nH]c1=S`, the growth inhibition is 1.4% (inactive).

As to `COC(=O)C(Cc1ccc(N(C)C)cc1)(NC(=O)c1ccccc1)P(=O)(OC)OC` (configuration not stated), the growth inhibition was -5.4% (inactive).

`N#CSC(C(=O)c1ccccc1)c1ccccc1` (configuration not stated): the growth inhibition was 91.3% (active).

These data come from PubChem BioAssay (NCI).
